Assay results from PubChem BioAssay (NCI).
Compounds without any hit were thinned out: in the full panel of roughly 83,000, 20% have a hit.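 Single-dose data. Exposure time 48 hours. Values below 10 considered active.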 A number with no mark means an inactive call. Active and inactive are the calls of the source.

Test system: HL-60(TB) leukemia
Assay: NCI-60 one-dose screen, 48 h (100 = growth as untreated, 0 = no growth, -100 = all killed)
Details: 10 µM unless noted

Row | SMILES | growth
1 | COc1ccc(-c2nc(SCCC(C)C)nc(N/N=C\c3ccccc3O)c2C#N)cc1 | 83.6%
2 | NNC(=O)Cc1ccccc1 | 73.1%
3 | CSC(=N\N=C\c1ccc(N(C)C)cc1)/N=C/N(C)C | 105%
4 | CC(CCN1CCN(CCC(C)CC(C)(C)C)C1CC(C)CC(C)(C)C)CC(C)(C)C (stereo not given) | 97.8%
5 | CS(=O)(=O)c1ccc(-c2nc3cc(Cl)ccc3n2CC(=O)N/N=C/c2ccc(Cl)cc2)cc1 | 25.3%
6 | O=C1NC(=O)C(c2coc3cc(Br)ccc23)=C1c1c[nH]c2ccccc12 | 13.1%
7 | COc1ccc(C(=O)N2c3ccccc3Sc3ccccc32)c(F)c1 | 15.4%
8 | COc1ccc(/C=C(/C(=O)c2ccc(Cl)cc2)C(=O)C(F)(F)F)cc1 | 106%
9 | CCCCCCN=C(N)CCCCCCCCCCC(N)=NCCCCCC | 55.1%
10 | CCN(CC)CCOC(=O)Nc1c(C(C)C)cccc1C(C)C | 101%
11 | O=C(COc1ccc(Cl)cc1Cl)Oc1coc(CSc2nc3ccccc3s2)cc1=O | 100%
12 | OC1CSSC1Cn1cnc2c(Nc3ccc(OCc4cccc(F)c4)c(Cl)c3)ncnc21 (stereo not given) | -29.3% (active)
13 | COc1cc(C2CC(=O)Nc3c2cnn3C)cc(OC)c1OC (stereo not given) | 97.6%
14 | COC(=O)c1ccc2[nH]c(O)c(C(=Nc3ccc(N(C)C(=O)CN4CCN(C)CC4)cc3)c3cccc(OC)c3)c2c1 | -35.9% (active)
15 | CC1=C(C(=O)Nc2ccc(F)cc2)C(c2ccc(C)cc2)C2=C(CC(C)(C)CC2=O)N1 (stereo not given) | 114%
16 | N#CC1=C(N)Oc2c(sc3c(F)cccc23)C1c1ccc([N+](=O)[O-])cc1 (stereo not given) | -7.41% (active)
17 | O=C(Nc1ccc(CO)cc1)c1ccccc1Nc1ccnc(C(F)(F)F)c1 | 98.3%
18 | Cc1cc(N(CCOS(C)(=O)=O)CCOS(C)(=O)=O)ccc1C=Nc1ccc(-c2nc(Cc3ccccc3)sc2C)cc1 | 4.95% (active)
19 | CN(C)c1ccc(N=C2C=CC(=O)c3ccccc32)cc1 | 82.2%
20 | COc1ccc2[nH]c3nc4cnccc4cc3c2c1 | 108%

Row | SMILES | growth
21 | Cc1c(C)n(CC(O)CNC2CCCCC2C)c2ccccc12 (stereo not given) | -13.8% (active)
22 | Cc1ccc(/C=C/C(=O)C(=O)/C=C/c2ccc(C)cc2)cc1 | 93.3%
23 | C=CCn1c(SCC(=O)Nc2ccc(C(=O)/C=C/c3ccc(Cl)cc3)cc2)nnc1-c1cc(-c2ccccc2)nc2ccccc12 | 99.8%
24 | Cc1ccc(-c2csc(NC(=O)CSc3nc(-c4ccccc4)cc(=O)[nH]3)n2)cc1 | 49.4%
25 | CC(C)CN1CC(C(=O)Nc2ccc3c(c2)-c2ccccc2C3)CC1=O (stereo not given) | 91.7% [50 µM]
26 | O=C(Nc1ccc2c(c1)OCO2)C(=O)c1c[nH]c2cc(F)ccc12 | 53.5%
27 | COc1ccc(S(=O)(=O)N(C(C)=O)c2ccccc2/C=C/c2cc[n+]([O-])cc2)cc1 | -27.6% (active)
28 | CCN(CC)CCOc1ccc2c(c1O)C(=O)c1ccccc1C2=O | 71.4%
29 | Fc1cc(-c2nnc3sc(-c4ccc(Cl)cc4)nn23)c(Cl)cc1Cl | 26.9%
30 | C=C1C(=O)O[C@H]2[C@H]1CC/C(Cn1cc(-c3cccc(Cl)c3)nn1)=C\CC[C@@]1(C)O[C@@H]21 | -24.9% (active)
31 | N#Cc1ccc(C2C3=C(CCCC3=O)OC3=C2C(=O)c2ccccc2C3=O)cc1 (stereo not given) | -21.4% (active)
32 | NS(=O)(=O)Oc1ccc(-c2ccc3sccc3c2)cc1 | 99.7%
33 | COC(=O)C1C2CC3c4[nH]c5cc(OC)ccc5c4CCN3CC2CC(OC2CCCCO2)C1OC (stereo not given) | 98.7%
34 | CCN(CC)CCCNCc1cc(-c2ccccc2)nc2ccccc12 | -19.3% (active)
35 | CCCn1cnc2c1c(=O)n(CCCCC(C)=O)c(=O)n2C | 91.4%
36 | CC(=O)Nc1ccc(/C=N/N2CCCCCC2)cc1 | 95.1%
37 | O=C(CCCN1CCOCC1)Nc1ccc(Cn2nnc3c2C(=O)c2nnn(Cc4ccc(NC(=O)CCCN5CCOCC5)cc4)c2C3=O)cc1 | -7.47% (active)
38 | COc1ccc(-n2nc(C)c3c(Nc4ccc(NC(=O)Nc5c(Cl)cccc5Cl)cc4)ncnc32)cc1 | 97.8%
39 | CCCCCCCCCCCC[n+]1ccc2ccccc2c1 | -53.4% (active)
40 | COc1ccc2c(O)c(/C=C3\N=Nc4ccccc43)oc2c1C[C@H]1CCNC[C@H]1F | 14.4%
